Screening results deposited in PubChem BioAssay by several laboratories.
GDH-TPI inh: counter-screen for M. tuberculosis FBA inhibitors: GDH-TPI coupled enzymes; GDH-TPI coupled enzyme counterscreen, NADH absorbance; inhibition, % at 4.8 µM; 360,000 tested, 1.2% active; AID 588335; in the data active means inhibition above about 30%;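 further: 0% = DMSO wells and 100% = wells lacking the enzyme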
Mtb FBA inh: inhibitors of M. tuberculosis fructose-bisphosphate aldolase | purified M. tuberculosis FBA, fluorescence read-out | AID 588726 | inhibition, % at 1 µM | 360,000 tested, 2.3% active; in the data active means inhibition above about 27%;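 further: 0% = vehicle and 100% = reference inhibitor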
Target sequence (P9WQA3 whole entry, looked up): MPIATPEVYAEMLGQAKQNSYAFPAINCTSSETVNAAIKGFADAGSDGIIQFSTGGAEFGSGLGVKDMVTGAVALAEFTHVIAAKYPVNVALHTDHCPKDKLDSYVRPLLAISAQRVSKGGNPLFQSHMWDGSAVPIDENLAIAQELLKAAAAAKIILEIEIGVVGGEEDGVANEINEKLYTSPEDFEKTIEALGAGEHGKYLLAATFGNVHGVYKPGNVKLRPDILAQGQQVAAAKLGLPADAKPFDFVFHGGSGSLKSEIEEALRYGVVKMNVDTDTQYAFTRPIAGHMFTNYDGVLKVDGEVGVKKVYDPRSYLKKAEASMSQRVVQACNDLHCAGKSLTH
Mtb bLac sens: beta-lactam sensitization of Mtb H37Rv | inhibition, % at 25 µM | AID 434955 | M. tuberculosis H37Rv growth with meropenem, percent inhibition | 330,000 tested, 0.27% active; call rule not given here;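 further: growth measured after seven days incubation then overnight dye step; 0% = bacteria only wells and 100% = bacteria with antibiotic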
RecA splice inh: inhibitors of M. tuberculosis RecA intein splicing. 290,000 tested, 0.75% active. P9WHJ3. inhibition, % (test concentration not listed). cell-free RecA intein splicing, fluorescence; in the data active means inhibition above about 30%; inconclusive means no clear call, values can overlap the other calls;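 further: 0% = vehicle wells and 100% = reference inhibitor control wells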
Rv3671c inh: inhibitors of M. tuberculosis serine protease Rv3671c. P9WHR9. inhibition, % at 5.96 µM. 320,000 tested, 0.048% active. AID 2606; in the data active means inhibition above about 38%;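 further: extracellular domain of Rv3671c used as enzyme; 0% = enzyme with DMSO and 100% = no enzyme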
UGM FP inh: Mtb UDP-galactopyranose mutase inhibition; 320,000 tested, 0.06% active; AID 504406; inhibition, % at 10 µM; purified UGM, fluorescence polarization probe displacement; P9WIQ1; in the data active means inhibition above about 10%, passing the limit was not always enough; inconclusive means no clear call, values can overlap the other calls
The depositor's hits bear a star; ? = inconclusive; . = not tested or not shown; + = active, no number. The list is not random: actives were taken first. Their share in the collection is about 4%.

SMILES	GDH-TPI inh	Mtb FBA inh	Mtb bLac sens	RecA splice inh	Rv3671c inh	UGM FP inh
C/C(=C\C(=O)c1ccccc1)NCc1ccc(F)cc1	31*	3	-5	3	-13	0
CC1CCCCN1N=Nc1nc2c([nH]1)c(=O)n(C)c(=O)n2C (stereo unspecified)	39*	-1	.	.	.	.
COc1ccc(COC(=O)c2ccc(S(=O)(=O)N3CCCCC3)cc2)cc1OC	9	-2	-2	.	5	-2
COc1cc(CCC(=O)Nc2cccc(C(F)(F)F)c2)cc(OC)c1OC	11	-1	-4	0	-4	2
CCn1cc(/C=C(\NC(=O)c2ccccc2F)C(=O)N2CCN(C)CC2)c2ccccc21	39*	1	.	.	.	.
CC(C)OCCCNC(=O)c1c(N)n(Cc2cccs2)c2nc3ccccc3nc12	13	34*	13	-34	-177	1
CCCn1nnnc1SCC(=O)NC1CCCC1	2	1	-6	-3	-6	7
Clc1ccc(-c2ccc(/C=N/Nc3nncc(-c4ccccc4)n3)o2)cc1	4	-2	99	1	5	1
CCC(C)NC(=O)Cc1c(C)c2cc3c(cc2oc1=O)OC(C)(C)CC3 (stereo unspecified)	17	189*	-7	-1	11	2
c1ccc(-c2nc(Sc3ncnc4c3cnn4-c3ccccc3)n[nH]2)cc1	.	.	93	32*	4	4
Cn1c(=O)c2c(nc(N/N=C/c3ccncc3)n2Cc2ccccc2)n(C)c1=O	59*	-1	-9	0	4	-4
Cc1cccc(C)c1NC(=O)CN(c1c(C)cccc1C)S(C)(=O)=O	-5	0	.	.	.	.
CC(C)(O)[C@H](O)COc1c2ccoc2cc2oc(=O)ccc12	15	2	13	-2	-1	-1
C[C@@H]1CC=C[C@H]2[C@H]1C(=O)N(Cc1ccccc1)[C@H]2c1ccc(F)c(/C=C/c2ccccc2)c1	20	6	-1	3	-15	0
Cc1cc(C)nc(SCC(=O)c2ccc(O)cc2O)n1	50*	-2	-4	6	0	7
COc1cc(/C=N/Nc2nc(=O)[nH]nc2C)ccc1O	32*	-6	3	-5	-8	0
NC(=O)c1ccc2c(=O)n3c(-c4cc(Cl)c(N)c(Cl)c4)csc3nc2c1	11	3	-3	2	-14	-2
O=C(O)Cc1ccc(C(=O)c2cccs2)s1	37*	-9	14	2	8	-1
Nc1ccc(-c2nc3ccc([N+](=O)[O-])cc3[nH]2)cc1	22	2	-3	1	-1	0
Cc1c(-n2c(SCC(=O)C(C)(C)C)nc3ccccc3c2=O)c(=O)n(-c2ccccc2)n1C	8	145*	2	0	-5	-2
Cc1cc[n+](-c2[nH]c(=O)sc2/C=N/NC([S-])=Nc2ccccc2)cc1C	52*	-6	-4	-2	-10	.
O=C(OCc1ccccc1)c1ccc(NCc2cc(O)ccc2O)cc1	-4	-2	.	.	.	.
O=C(NC1CCCC1)c1cc(-c2ccc(Cl)cc2Cl)on1	-4	1	-5	4	-5	1
O=C(CN1C(=O)c2cccnc2Oc2ccc(Cl)cc21)NCCCc1ccccc1	-13	-6	?	1	4	-2
COC(=O)c1ccc(CSc2ncnc3c2sc2nc(N4CCOCC4)c4c(c23)CCCC4)o1	32*	4	0	-1	-9	1
SMILES	GDH-TPI inh	Mtb FBA inh	Mtb bLac sens	RecA splice inh	Rv3671c inh	UGM FP inh
CCc1c(C)c(C#N)c2nc3ccccc3n2c1Cl	.	.	.	29	.	.
COc1cc([N+](=O)[O-])cc(/C=N/NC(=O)c2ccc(C)nc2)c1O	37*	-12	-4	6	14	0
C[C@@H]1CC=C[C@H]2[C@H]1C(=O)N(Cc1ccccc1)[C@H]2c1ccc(F)c(Br)c1	.	.	.	32*	.	.
O=C(N/N=C/c1ccc(O)c([N+](=O)[O-])c1)C(O)(c1ccccc1)c1ccccc1	35*	-4	-3	.	2	2
O=C(Oc1ccc(-n2cnnn2)cc1)c1ccco1	4	2	-4	38*	2	2
Cc1ccc(C(=O)CCc2ccc(N)cc2)cc1	5	1	6	-1	-4	2
Cc1[nH]n(-c2ccccc2)c(=O)c1/C=N/N1CCOCC1	6	-3	-3	46*	-5	5
Nc1c(C(=O)NC2CCCC2)c2nc3ccccc3nc2n1N	9	2	1	-12	8	-3
CCc1c(C)sc(NC(=O)C2CC(c3c(F)cccc3Cl)=NO2)c1C#N (stereo unspecified)	-3	3	-4	4	-11	0
O=C1CCCC2=C1C1(CCCC1)N=C(Nc1nc3cc(-c4ccccc4)ccc3o1)N2	5	1	.	.	.	.
CNc1nc(Oc2cccc(F)c2)c2sccc2n1	1	6	.	.	.	.
COc1ccc(C2CC(c3ccccc3C(F)(F)F)=NN2c2ccc(S(N)(=O)=O)cc2)cc1 (stereo unspecified)	-10	+	.	.	.	.
CCOC(=O)c1c(N)n(CCCOC(=O)c2ccco2)c2nc3ccccc3nc12	9	+	5	-152	-13	-1
COc1ccc(NC(=O)CN(C)C(=O)Cc2ccc3c(c2)CCC3)cc1	3	2	-5	0	-13	1
NS(=O)(=O)c1ccc(N2N=C(c3ccccc3)CC2c2ccccc2)cc1 (stereo unspecified)	12	+	20	-43	6	0
CCOC(=O)c1cnn2c(C(F)(F)F)cc(-c3cn(C)nc3C)nc12	21	72*	-6	-6	0	-1
O=C(NCCN1CCc2ccccc2C1)Nc1ccc([N+](=O)[O-])cc1	40*	2	-12	-2	8	1
COc1ccc(C(=O)Nc2cccc(/C=C(\CCC(=O)O)c3nc4ccccc4s3)c2)cc1	32*	2	27	0	-31	-1
CCc1c(C)nc2ncnn2c1Nc1ccc(C(C)=O)cc1	40*	2	1	0	-1	-1
O=C(CCN1CCN(c2ccccc2)CC1)N/N=C/c1ccc([N+](=O)[O-])o1	38*	-1	98	-3	-4	-1
Cc1ccc(/C=N/n2c(-c3ccccc3)n[nH]c2=S)cc1	-1	-1	-1	0	0	0
CCC1(C)Cc2ccccc2-c2nc(-c3ccccc3)oc(=O)c21 (stereo unspecified)	8	0	4	12	-5	0
CN(C(=O)C1CCN(S(=O)(=O)c2ccccc2)CC1)c1c(N)n(Cc2ccccc2)c(=O)[nH]c1=O	4	3	-5	4	-1	2
O=C(COC(=O)c1ccc(O)cc1O)NC(=O)Cc1ccccc1	5	-1	.	.	.	.
COc1ccc(-c2c(NC(C)=O)n(C)c3ccccc3c2=O)cc1	36*	26	12	0	5	-6
